Assay results: PubChem BioAssay (NCI)
About 83,000 compounds went through this panel and 20% of them were active in at least one assay; those are over-represented in the sample as a whole.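 Note: values are percent growth. 100 is the growth of untreated cells, values between 100 and 0 indicate rising inhibition; between -100 and 0 indicates cell death.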 Values without a mark were called inactive. Active and inactive are the calls of the source. Rule for the calls: active = growth percent below 10; inactive = the rest.

What was measured:
Assay in all cases: NCI-60 one-dose screen, 48 h (100 = growth as untreated, 0 = no growth, -100 = all killed)
Conditions in all cases: 10 µM unless noted
NCI-H23 lung = tested on: NCI-H23 lung
NCI-H226 lung = tested on: NCI-H226 lung
NCI-H322M lung = tested on: NCI-H322M lung
HOP-62 NSCLC = tested on: HOP-62 NSCLC
NCI-H460 lung = tested on: NCI-H460 lung
NCI-H522 lung = tested on: NCI-H522 lung
A549/ATCC NSCLC = tested on: A549/ATCC NSCLC
786-0 renal = tested on: 786-0 renal
COLO 205 colon = tested on: COLO 205 colon
DU-145 prostate = tested on: DU-145 prostate
K-562 leukemia = tested on: K-562 leukemia
MALME-3M melanoma = tested on: MALME-3M melanoma
MDA-MB-231 breast = tested on: MDA-MB-231 breast
RXF 393 renal = tested on: RXF 393 renal
SF-268 CNS = tested on: SF-268 CNS
SF-295 CNS = tested on: SF-295 CNS
SF-539 CNS = tested on: SF-539 CNS
UACC-257 melanoma = tested on: UACC-257 melanoma
M14 melanoma = tested on: M14 melanoma

SMILES	growth (NCI-H23 lung)	growth (NCI-H226 lung)	growth (NCI-H322M lung)	growth (HOP-62 NSCLC)	growth (NCI-H460 lung)	growth (NCI-H522 lung)	growth (A549/ATCC NSCLC)	growth (786-0 renal)	growth (COLO 205 colon)	growth (DU-145 prostate)	growth (K-562 leukemia)	growth (MALME-3M melanoma)	growth (MDA-MB-231 breast)	growth (RXF 393 renal)	growth (SF-268 CNS)	growth (SF-295 CNS)	growth (SF-539 CNS)	growth (UACC-257 melanoma)	growth (M14 melanoma)
Cc1ccncc1NC=O	101%	101%	102%	109%	106%	99.1%	102%	103%	110%	113%	107%	105%	110%	111%	104%	104%	102%	106%	96.4%
CO[C@H](C(=O)[C@@H](O)[C@@H](C)O)[C@@H]1Cc2cc3cc(O[C@H]4C[C@@H](O[C@H]5C[C@@H](O)[C@H](O)C(C)O5)[C@H](O)C(C)O4)c(C)c(O)c3c(O)c2C(=O)[C@H]1O[C@H]1C[C@@H](O[C@H]2C[C@@H](O[C@H]3C[C@](C)(O)C(=O)C(C)O3)[C@@H](O)C(C)O2)[C@H](O)C(C)O1 (stereo partly specified)	-7.26% (active)	1.78% (active)	7.31% (active)	-2.07% (active)	4.88% (active)	-31.9% (active)	4.12% (active)	4.11% (active)	-52.4% (active)	9.76% (active)	9.26% (active)	-26.8% (active)	10.6%	-54.2% (active)	16.4%	6.84% (active)	0.369% (active)	-27.4% (active)	-27% (active)
CCCCSc1ncnc2c1ncn2C1CCCCO1 (stereo unspecified)	106%	107%	114%	105%	111%	106%	105%	97.9%	108%	121%	97%	115%	110%	120%	106%	111%	104%	108%	
O=C(/C=C/c1ccccc1)c1c[nH]c2ccccc2c1=O	9.55% (active)	8.22% (active)	-7.62% (active)	23.6%	-32.8% (active)	0.426% (active)	3.17% (active)	4.48% (active)	0.617% (active)	7.22% (active)	11.1%	43.6%	-1.53% (active)	18.1%	-14.1% (active)	-51.7% (active)	-24.5% (active)	58.9%	-24% (active)
COc1ccccc1-[n+]1cc(-c2ccc(-c3ccccc3)cc2)n2c1CCCCC2	2.82% (active)	21.8%	20%	12.6%	7.28% (active)	-12% (active)	10.3%	18.5%	-7.92% (active)	20.7%	10.5%	0.879% (active)	19.1%	15.2%	21.2%	-1.81% (active)	18.2%	-22.9% (active)	
CC(=O)c1ccc(N2C(=O)c3ccc(Oc4ccccc4)cc3C2=O)cc1	101%	98.8%	106%	99.9%	105%	93.1%	109%	108%	116%	103%	119%	106%	113%	112%	100%	81.1%	107%	118%	98.8%
Nc1c(C(=O)C[C@@H](N)CO)ccc2c1C(=O)CCO2	55.2%	76.3%	16.7%	28.1%	13%	45.1%	40.4%	78.6%	46.9%	42.9%	33.4%	48.2%	61%	90.7%	43.6%	48.3%	41.3%	65.4%	48.6%
O=S(=O)(Cc1ccc(Cl)cc1Cl)c1ccc(Cl)cc1	50.2%	69.3%	50.3%	36.5%	18.4%	-5.62% (active)	30.7%	30.2%	8.87% (active)	41%	10.5%	58%	49.8%	-15.6% (active)	67.8%	2.18% (active)	12.7%	77.4%	9.79% (active)
COc1ccc(CC2c3cc(OC)c(OC)cc3CC[N+]2(C)CCC(=O)OCCCCCOC(=O)CC[N+]2(C)CCc3cc(OC)c(OC)cc3C2Cc2ccc(OC)c(OC)c2)cc1OC (stereo unspecified)	93.4%	76.3%	90.9%	100%	100%	86.1%	101%	103%	112%	99.8%	111%	99.6%	92.2%	91.5%	87.6%	93.5%	100%	100%	88.5%
Cc1ccc(NC(=O)c2sc3nc4c(cc3c2N)C(=O)CCC4)cc1Cl	100%	102%	109%	110%	106%	96.1%	101%	104%	128%	109%	93%	112%	113%	117%	115%	80%	102%	95.1%	122%
O=C(CCl)Nc1cc(O)c2c(c1)C(=O)c1cccc(O)c1C2=O	-45% (active)	-20.6% (active)	59%	-100% (active)	-43.5% (active)	-89% (active)	91%	-71.5% (active)	-81.5% (active)	-82.5% (active)	-46.2% (active)	-72.9% (active)	-27.7% (active)	-67.1% (active)	-49.5% (active)	61.7%	-32.3% (active)	5.96% (active)	-33.2% (active)
CCN(CC)Cc1cc(Nc2ccnc3ccc(OC)cc23)ccc1O	56%	56.4%	38.5%	71.2%	20.1%	-1.72% (active)	22.5%	18.2%	78.2%	40.5%	12.7%	75%	58.8%	48.9%	53%	79%	64.7%	-17.7% (active)	29.5%
COc1cc2c(c(OC)c1O)C(=O)C(OC)C(c1ccc(O)c(O)c1)O2 (stereo unspecified)	24.7%	16.8%	37%	42.3%	4.55% (active)	-11.9% (active)	17.7%	17%	88%	5.45% (active)	6.8% (active)	52.2%	-8.18% (active)	17.1%	24.6%	-6.27% (active)	-23% (active)	69.1%	-3.36% (active)
NC(N)=N/N=C/c1ccc(Cl)cc1	99.7%	80.1%	105%	75%	53.6%	79.9%	92.1%	97.1%	77.6%	73.8%	14%	88.3%	97.5%	89.3%	68.5%	81.9%	99.1%	80.7%	66.2%
O=C(C(=O)N1CCCC1)c1cn(CCCn2cc(C(=O)C(=O)N3CCCC3)c3cc(Br)ccc32)c2ccc(Br)cc12	80.3%	85.9%	82.3%	56.1%	53.4%	62%	57.8%	71.4%	106%	62.3%	81.9%	58.1%	82.1%	82.8%	53.7%	-22.4% (active)	69.5%	76.4%	89.2%
COc1ccc(C(=O)C(CN(C)C)c2ccc(OC)cc2)cc1 (stereo unspecified)	89.8%	84.2%	93.2%	96%	86.3%	-27.1% (active)	86.3%	28.6%	57.4%	7.55% (active)	16.3%	84.9%	59.4%	55.8%	60.2%	101%	78.8%	45.3%	60.6%
CN(C)CC(=O)c1ccc2cc(Br)c3ccccc3c2c1	74.1%	88.1%	75.7%	83.2%	59.4%	9.3% (active)	51.5%	47.4%	74.1%	77.8%	38.5%	106%	76.4%	72.2%	77.6%	82.8%	79.5%	66%	77.2%
